This note sets out measurements from PubChem BioAssay (EPA / NIEHS).

Read-out in test [1]: Interleukin 17F (IL17F), IL17F (gene 112744)
The experiment in a line: BSK_BT_xIL17F: BioMAP Diversity Plus: BT Assay for Interleukin 17F (IL17F) Biomarker Activity (AID 2284243). The note with it: primary human B cells with PBMC. In outline:
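Human B cells co-cultured with PBMC; secreted IL-17F quantified by LumineX xMAP 24 hours after chemical dosing. Activity fitted in the positive direction against DMSO negative control as baseline.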

Read-out in test [2]: Actin alpha 1 (ACTA1), ACTA1 (gene 58)
In words: BSK_MyoF_ACTA1: BioMAP Diversity Plus: MyoF Assay for Actin alpha 1 (ACTA1) Biomarker Activity (AID 2284244). The note with it: primary human lung fibroblasts. A digest of the protocol: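 Human lung fibroblasts (MyoF system) dosed with test chemical for 24 h; α-SMA measured by ELISA. Gain of signal fitted relative to DMSO negative control as baseline.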

Read-out in test [3]: Interleukin 2 (IL2), IL2 (gene 3558)
In words: BSK_BT_xIL2: BioMAP Diversity Plus: BT Assay for Interleukin 2 (IL2) Biomarker Activity (AID 2284245). The conditions noted are these: primary human B cells with PBMC. A digest of the protocol: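 Human B cells co-cultured with PBMC, exposed to test chemical for 24 h. Secreted IL-2 quantified by Luminex xMAP bead immunoassay; activity fitted in the positive direction relative to DMSO vehicle baseline.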

Read-out in test [4]: Basic fibroblast growth factor (bFGF), FGF2 (gene 2247)
In words: BSK_MyoF_bFGF: BioMAP Diversity Plus: MyoF Assay for Basic fibroblast growth factor (bFGF) Biomarker Activity (AID 2284246). The conditions noted are these: primary human lung fibroblasts. A digest of the protocol:
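Human lung fibroblasts were dosed with chemicals and bFGF was quantified by ELISA 24 h later. Activity was fitted in the gain-of-signal direction relative to DMSO as negative control and baseline. Parallel SRB total-protein staining tracked overt cytotoxicity.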

Read-out in test [5]: Collagen IV, COL4A1 (gene 1282)
The experiment in a line: BSK_MyoF_CollagenIV: BioMAP Diversity Plus: MyoF Assay for Collagen IV Biomarker Activity (AID 2284247). The note with it: primary human lung fibroblasts. A digest of the protocol: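 Primary human lung fibroblasts were exposed to test chemicals and sampled 24 h after dosing. Collagen IV levels were measured by ELISA and fitted in the positive direction against DMSO as negative control and baseline.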

Read-out in test [6]: Vascular cell adhesion molecule 1 (VCAM1), VCAM1 (gene 7412)
In words: BSK_BF4T_VCAM1: BioMAP Diversity Plus: BF4T Assay for Vascular cell adhesion molecule 1 (VCAM1) Biomarker Activity (AID 2284249). The note with it: primary human bronchial epithelial cells with fibroblasts. In outline: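 Human bronchial epithelial cell and dermal fibroblast co-culture exposed 24 h. VCAM-1 measured by ELISA; parallel SRB total-protein staining for cytotoxicity. Fitted in positive direction relative to DMSO.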

Read-out in test [7]: Collagen I, COL1A1 (gene 1277)
The experiment in a line: BSK_hDFCGF_CollagenI: BioMAP Diversity Plus: hDFCGF Assay for Collagen I Biomarker Activity (AID 2284250). The conditions noted are these: primary human foreskin fibroblasts. In outline:
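Primary human foreskin fibroblasts (hDFCGF system) exposed to chemical for 24 h; Collagen I measured by ELISA. Activity fitted in the positive direction relative to DMSO baseline, with SRB total-protein staining in parallel cultures for overt cytotoxicity.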

Read-out in test [8]: Monocyte Chemoattractant Protein-1 (MCP1), CCL2 (gene 6347)
In words: BSK_IMphg_MCP1: BioMAP Diversity Plus: IMphg Assay for Monocyte Chemoattractant Protein-1 (MCP1) Biomarker Activity (AID 2284253). The note with it: primary human endothelial cells with macrophages. A digest of the protocol: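 Human venular endothelial cells co-cultured with macrophages; MCP-1 measured by ELISA 24 hours post-dose and fitted against DMSO. Cytotoxicity monitored by SRB total-protein staining in parallel cultures.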

Read-out in test [9]: Macrophage Inflammatory Protein-1 Alpha (MIP1a), CCL3 (gene 6348)
The experiment in a line: BSK_IMphg_MIP1a: BioMAP Diversity Plus: IMphg Assay for Macrophage Inflammatory Protein-1 Alpha (MIP1a) Biomarker Activity (AID 2284255). The conditions noted are these: primary human endothelial cells with macrophages. A digest of the protocol: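 Co-culture of human venular endothelial cells and macrophages exposed to compounds for 24 h; MIP-1a measured by ELISA relative to DMSO. Cytotoxicity assessed in parallel cultures by sulforhodamine B total-protein staining at 560 nm.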

Read-out in test [10]: Plasminogen activator inhibitor-1 (PAI1), SERPINE1 (gene 5054)
In words: BSK_MyoF_PAI1: BioMAP Diversity Plus: MyoF Assay for Plasminogen activator inhibitor-1 (PAI1) Biomarker Activity (AID 2284256).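 As to outcome: PAI-1 protein level measured by ELISA in fibroblast cultures; PAI-1 read 24 h after compound addition.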 The conditions noted are these: primary human lung fibroblasts. A digest of the protocol:
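Human lung fibroblasts (MyoF system) were exposed to test chemicals for 24 h, then PAI-1 was quantified by ELISA. Activity was fitted in the positive (signal-gain) direction relative to DMSO vehicle as baseline.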

Read-out in another test: CD69, CD69 (gene 969)
In words: BSK_IMphg_CD69: BioMAP Diversity Plus: IMphg Assay for CD69 Biomarker Activity (AID 2284257). The conditions noted are these: primary human endothelial cells with macrophages. A digest of the protocol:
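Human venular endothelial cells co-cultured with macrophages; CD69 quantified by ELISA 24 h after compound addition. Activity fitted in the positive direction relative to DMSO baseline; cytotoxicity tracked in parallel cultures via SRB total-protein staining.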

Read-out in test [11]: Eotaxin 3, CCL26 (gene 10344)
In words: BSK_BF4T_Eotaxin3: BioMAP Diversity Plus: BF4T Assay for Eotaxin 3 Biomarker Activity (AID 2284258). The conditions noted are these: primary human bronchial epithelial cells with fibroblasts. In outline: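 Co-culture of human bronchial epithelial cells and dermal fibroblasts, exposed to chemicals for 24 h versus DMSO. Eotaxin-3 quantified by ELISA; cytotoxicity checked in parallel cultures by sulforhodamine B total-protein staining.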

Read-out in test [12]: Monocyte Chemoattractant Protein-1 (MCP1), CCL2 (gene 6347)
In words: BSK_BF4T_MCP1: BioMAP Diversity Plus: BF4T Assay for Monocyte Chemoattractant Protein-1 (MCP1) Biomarker Activity (AID 2284259). The note with it: primary human bronchial epithelial cells with fibroblasts. In outline: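 Co-culture of bronchial epithelial cells and dermal fibroblasts dosed with chemical; MCP-1 measured by ELISA 24 h later. Activity fitted in positive direction versus DMSO; cytotoxicity checked by SRB staining in parallel cultures.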

Read-out in test [13]: Intercellular Adhesion Molecule 1 (ICAM1), ICAM1 (gene 3383)
In words: BSK_BF4T_ICAM1: BioMAP Diversity Plus: BF4T Assay for Intercellular Adhesion Molecule 1 (ICAM1) Biomarker Activity (AID 2284260). The note with it: primary human bronchial epithelial cells with fibroblasts. In outline: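 Co-culture of human bronchial epithelial cells and dermal fibroblasts exposed 24 h to chemical; cell-surface ICAM-1 quantified by ELISA. Parallel SRB total-protein staining assessed cytotoxicity; activity fitted relative to DMSO.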

Read-out in test [14]: Interleukin-8 (IL8), CXCL8 (gene 3576)
In words: BSK_MyoF_IL8: BioMAP Diversity Plus: MyoF Assay for Interleukin-8 (IL8) Biomarker Activity (AID 2284261). The note with it: primary human lung fibroblasts. A digest of the protocol: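 IL-8 quantified by ELISA after 24 h compound exposure of primary human lung fibroblasts. SRB staining of parallel cultures flagged cytotoxicity; DMSO served as baseline.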

Read-out in the next test: CD90, THY1 (gene 7070)
The experiment in a line: BSK_BF4T_CD90: BioMAP Diversity Plus: BF4T Assay for CD90 Biomarker Activity (AID 2284262). The note with it: primary human bronchial epithelial cells with fibroblasts. In outline: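 Co-culture of human bronchial epithelial cells and dermal fibroblasts, 24 h compound exposure. Cell-surface CD90 measured by ELISA relative to DMSO; parallel SRB total-protein staining for cytotoxicity.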

Read-out in test [15]: Interleukin-8 (IL8), CXCL8 (gene 3576)
In words: BSK_BF4T_IL8: BioMAP Diversity Plus: BF4T Assay for Interleukin-8 (IL8) Biomarker Activity (AID 2284263). The conditions noted are these: primary human bronchial epithelial cells with fibroblasts. In outline: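 Human bronchial epithelial cells with dermal fibroblasts co-culture; IL-8 measured by ELISA 24 hours after dosing, fitted vs DMSO. Cytotoxicity tracked in parallel cultures by SRB total-protein staining.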

Read-out in test [16]: Interleukin-1 alpha (IL1a), IL1A (gene 3552)
The experiment in a line: BSK_BF4T_IL1a: BioMAP Diversity Plus: BF4T Assay for Interleukin-1 alpha (IL1a) Biomarker Activity (AID 2284264). The note with it: primary human bronchial epithelial cells with fibroblasts. A digest of the protocol: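 Human bronchial epithelial cells co-cultured with dermal fibroblasts, dosed and read at 24 h. Secreted/surface IL-1α quantified by ELISA; gain-of-signal fitted relative to DMSO baseline. Parallel SRB total-protein staining tracked cytotoxicity.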

Read-out in a further test: Decorin, DCN (gene 1634)
The experiment in a line: BSK_MyoF_Decorin: BioMAP Diversity Plus: MyoF Assay for Decorin Biomarker Activity (AID 2284265). The note with it: primary human lung fibroblasts. In outline:
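Decorin protein was quantified by ELISA 24 h after chemical addition to primary human lung fibroblasts and analysed as increase over DMSO. Cytotoxicity was tracked in parallel cultures by SRB total-protein staining read at 560 nm.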

“And” between values parts separate entries of the source, which are not always exact repeats. Equal entries are not always repeated. More than one record can exist for a structure, and the calls need not agree. The source made the active and inactive calls. The calls were made as follows: active = hit-call score of the fitted dose curve at least 0.9, where 1 is the maximum; inactive = score below 0.9.

As to `C=C(C)C(=O)OCCC(F)(F)C(F)(F)C(F)(F)C(F)(F)C(F)(F)C(F)(F)C(F)(F)C(F)(F)F`, the result in test [1], in test [2], in test [3], in [4], in test [5] and in test [6] was inactive. Further, the outcome in test [7] is “inactive”; in [8], “inactive”; in test [9] it was “inactive”; in test [10], “inactive”; with CD69, CD69 (gene 969), “inactive”; in [11], “inactive”. Further, the outcome in [12] is “inactive”; in test [13], “inactive”; in [14], “inactive”; with CD90, THY1 (gene 7070), “inactive”; in test [15] it was “inactive”; in test [16], “inactive”. The result with Decorin, DCN (gene 1634) was inactive.
The term AC50 denotes the concentration giving half of the maximal activity seen. In the case of `c1ccc2c(c1)-c1ccc3ccc4cccc5cc-2c1c3c45`, the outcome is “inactive” in [1]; “inactive” in test [2]; “inactive” in test [4]; “inactive” in test [14]; “inactive” in the test with Decorin, DCN (gene 1634). For the same compound, the AC50 in test [3] was 709 nM (active); in [5], 91.8 nM (active); in test [10], 1240 nM (active).
For the compound `O=C(O)C(F)(F)OC(F)(F)C(F)(F)OC(F)(F)C(F)(F)C(F)(F)C(F)(F)F`, the result in [1], in [2], in test [3], in test [4], in test [6] and in test [7] was inactive. The outcome is “inactive” in [8]; “inactive” in test [9]; “inactive” in test [10]; “inactive” with CD69, CD69 (gene 969); “inactive” in test [13]; “inactive” in test [14]. Besides, the outcome is “inactive” in the test with CD90, THY1 (gene 7070); “inactive” in test [16]; “inactive” in the test with Decorin, DCN (gene 1634). Also, the concentration at half-maximal activity (AC50) in test [5] is 43.5 µM (active) and 38.4 µM (active); in the test with CD69, CD69 (gene 969) it was 40300 nM (active); in [11], 5.34 µM (active) and 2.49 µM (active); in test [12], 8.8 µM (active) and 220 nM (active); in test [15] it was 1.82 µM (active) and 4.77 µM (active).
On to `COc1ccccc1NC(=O)CC(C)=O`, for which the result in test [1], in test [2], in test [3], in [4], in test [5] and in [10] was inactive. For the same compound, the outcome was “inactive” in test [14] and “inactive” with Decorin, DCN (gene 1634).
`CC(=O)OC(C)(C)C1CC=C(C)CC1` (stereo not given): the outcome in [1], in [2], in test [3], in [4], in test [5] and in [10] was inactive. Also, the outcome is “inactive” in test [14] and “inactive” with Decorin, DCN (gene 1634).
For `c1ccc(OCCOc2ccccc2)cc1`, the outcome in [7] was inactive.
On to `OCCN1CCOCC1`, for which the result in test [1], in test [2], in test [3], in test [4], in [5] and in test [10] was inactive. Further, the outcome is “inactive” in [14] and “inactive” with Decorin, DCN (gene 1634).
In the case of `CCOC(=O)C=Cc1ccccc1`, the result in test [1], in [2], in test [3], in [4], in [5] and in [10] was inactive. Also, the outcome in [14] was “inactive”; with Decorin, DCN (gene 1634) it was “inactive”.
